High-throughput results from PubChem.
Mito fusion act – mitochondrial division inhibition or fusion activation | S. cerevisiae fusion-defective mutant growth rescue, CellTiterGlo 48 h | Potency, µM (titrated, usually from 46.1 µM), inactives show at the top dose growth rescue (activation), usual class: activators | AID 485298 | 0.23% of 320,000 active; further: % of control where 0% means no effect; nearly all actives have a fitted effect of over 45% in size
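S. cerevisiae fusion-defective temperature-sensitive mutants (e.g. fzo1-1, mgm1-5) grown 48 h at 37C in YPEG (ethanol/glycerol non-fermentable) medium with 23 nl compound per well; growth rescue read as CellTiterGlo luminescence.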
FUS suppressor – suppressors of FUS proteinopathy in yeast; S. cerevisiae FUS-expressing, growth rescue, OD600, 24 h; Potency, µM (series often up to 76.6 µM), most hits filed as activators; 0.24% of 390,000 active; AID 1347120;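 further: plate controls were DMSO vehicle for no effect and reference control for full effect; nearly all actives have a fitted effect of over 55% in size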
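Yeast FUS proteinopathy model; galactose-induced FUS (2%), starting OD 0.005. Cpds in dilution series, 24hr, 30C, 99% humidity. Abs 600 nm growth. Pos ctrl CP55940 (top 92uM final); neg ctrl DMSO.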
TDP43 rescue – inhibitors of TDP-43 toxicity in yeast; TDP-43 expressing yeast growth rescue, BacTiter-Glo, 24 h; Potency, µM (series often up to 46.1 µM), for the others: at the highest dose growth rescue (activation), hits mostly activators; 1.8% of 410,000 active; further: % of control where 0% means no effect; nearly all actives have a fitted effect of over 50% in size
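Yeast expressing TDP-43 (pregrown in raffinose, seeded at OD600=0.02 in galactose medium) exposed to compounds 24 hr at 30 deg C. Growth read by BacTiter-Glo luminescence; rescue of toxicity appears as increased signal.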
aSyn rescue – rescues yeast growth from alpha-synuclein toxicity; 0.14% of 370,000 active; Potency, µM (series often up to 46.1 µM), inactives show at the top dose growth rescue (activation), usual class: activators; Yeast expressing alpha-synuclein, growth rescue, BacTiter-Glo, 24 h; AID 652106; further: % of control where 0% means no effect; nearly all actives have a fitted effect of over 65% in size
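Readout is rescue of growth in alpha-synuclein-expressing yeast, so inhibitors of toxicity appear as activators. Growth after 24 hr at 30 deg C in galactose medium is quantified by luminescence.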
Abeta yeast res – compounds reversing amyloid beta toxicity in yeast. yeast expressing A-beta42, growth rescue, OD600, 48 h; response scale: 0% DMSO, 100% iron-clioquinol control. Potency, µM (top dose mostly 46.1 µM), hits mostly activators. 0.063% of 410,000 active. AID 1347071; further: nearly all actives have a fitted effect of over 55% in size
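Growth rescue measured by 600 nm absorbance after 48 h yeast culture at 30 C with compound. Values normalized between DMSO and an equimolar ferric chloride plus clioquinol control.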
* marks the source's active call; other numbers are inactive results; [ ] = another dose, or the depositor's remark. A selection: hits, their analogues and other compounds. The true share with any hit is near 2.2%. The call rests on the fitted dose curve; in most records, active means well fitted curve in the direction sought with a large enough effect; inconclusive means small, poorly fitted or top-dose-only effect, or another doubt; inactive means no such curve, though single readings can be large; an effect the other way counts as inactive or inconclusive. Potency means the concentration at half of the fitted maximal effect.

For O=[N+]([O-])c1cc(/C=N/Nc2nc(N3CCCCC3)nc(N3CCCCC3)n2)ccc1O the results were Mito fusion act 2%, FUS suppressor inactive, TDP43 rescue 22µM*, aSyn rescue -13% and Abeta yeast res inactive.
For CC(C)C[C@H]1COc2cccc(F)c2S(=O)(=O)N1Cc1cn(CCC2OCCCO2)nn1 the results were FUS suppressor inactive.
For COC(=O)[C@]12C[C@H](CC(=O)NCc3cccc(C(F)(F)F)c3)C(=O)N(Cc3ccc(Cl)cc3Cl)C1=C[C@H](C(C)(C)C)O[C@@H]2C the results were FUS suppressor 13µM*.
For C#CCn1c(/C=C/c2ccc(Cl)cc2)nc2ccccc21 the results were FUS suppressor inactive, TDP43 rescue 35µM* and Abeta yeast res inactive.
For Cn1/c(=N/N=C/c2ccc([N+](=O)[O-])cc2)sc2ccccc21 the results were Mito fusion act 7%.
CC1CCCC(C)N1CC(O)Cn1c2ccccc2c2ccccc21 (stereo not drawn) was read as Mito fusion act 3%, FUS suppressor inactive, TDP43 rescue 11µM*, aSyn rescue 6% and Abeta yeast res inactive.
NC(=O)c1cc(Cc2ccccc2)sc1NC(=O)c1ccco1 was read as Mito fusion act 16µM*, FUS suppressor inactive, TDP43 rescue inconclusive, aSyn rescue -17% and Abeta yeast res inactive.
`CCCCCCCCN1C(=O)[C@@H](CC(=O)N2CCN(C(=O)C3CC3)CC2)C[C@@]2(C(=O)OC)C1=C[C@H](C(C)C)O[C@@H]2C1CC1` gave FUS suppressor 28µM*.
O=C(O)c1cc2[nH]c3c(c2cc1Cl)CCCC3 was read as Mito fusion act -2%, FUS suppressor inactive, aSyn rescue 20µM* and Abeta yeast res inactive.
`CC1CCCN(CC(=O)N2c3ccccc3Sc3ccccc32)C1` (stereo not drawn) gave Mito fusion act -4%, FUS suppressor inactive, TDP43 rescue 1%, aSyn rescue 11% and Abeta yeast res 22µM*.
`C=CCOc1ccc2c(c1)C(=NO)c1cc(OCC=C)ccc1-2` gave Mito fusion act 8%, FUS suppressor inactive, TDP43 rescue 0%, aSyn rescue -19% and Abeta yeast res inactive.
`COc1cc(OC)cc(C(=O)N2CCCc3ccccc32)c1` gave Mito fusion act 2%, FUS suppressor inactive, TDP43 rescue 4%, aSyn rescue 10% and Abeta yeast res inactive.
COc1ccc(C(=O)C[n+]2cc(Br)cc3ccccc32)cc1 was read as aSyn rescue 6%.
`Cc1cc(F)ccc1NC(=O)CN1C(=O)CCc2cc(S(=O)(=O)N3CCOCC3)ccc21` gave FUS suppressor inactive, TDP43 rescue 19% and Abeta yeast res inactive.
`CCOC(=O)Cc1ccc(NC(=O)Nc2cc3c(cc2N2CCCCC2)n(C)c(=O)n3C)cc1` gave FUS suppressor inactive, TDP43 rescue 25% and Abeta yeast res inactive.
Screening Cc1cccc(OCc2nc(C#N)c(NCc3ccc4c(c3)OCO4)o2)c1 returned Mito fusion act 7.1µM*, FUS suppressor inactive, TDP43 rescue inconclusive, aSyn rescue 27% and Abeta yeast res inactive.
Cc1ccc2c(c1)c1c3n2CCN(C(=O)C2CC2)C3CCC1 (stereo not drawn) was read as Mito fusion act 2%, FUS suppressor inactive, TDP43 rescue 28µM*, aSyn rescue 2% and Abeta yeast res inactive.
CCCOC(=O)c1ccc(NC(=O)c2cc(OC)c(OC)c(OC)c2Br)cc1 was read as Mito fusion act 5%, FUS suppressor inactive, TDP43 rescue 13µM*, aSyn rescue 6% and Abeta yeast res inactive.
O=C(c1cc(F)c(F)cc1Cl)N1CCN(c2ccc([N+](=O)[O-])c3ncccc23)CC1 was read as Mito fusion act 0%, FUS suppressor inactive, TDP43 rescue inconclusive, aSyn rescue -11% and Abeta yeast res inactive.
For COc1ccc(-c2cc(NC=O)c3ncc(-c4cccc(C(F)(F)F)c4)n3c2)c(OC)c1 the results were FUS suppressor inconclusive, TDP43 rescue 16µM*, aSyn rescue -6% and Abeta yeast res inactive.
COc1ccccc1-c1nnc2sc(COc3ccc(Cl)cc3)nn12 was read as Mito fusion act 11%, FUS suppressor inconclusive, TDP43 rescue 18µM*, aSyn rescue 29% and Abeta yeast res inactive.
For N.N.N.N.N.N.N.N.N.N.N.N.N.N.O.O.[Ru+4].[Ru+5].[Ru+5] the results were Mito fusion act -39% and aSyn rescue -69%.
For CCOc1ccc(-c2nnc(SCC(=O)Nc3cc(C)ccc3OC)o2)cc1 the results were FUS suppressor inactive, TDP43 rescue 12% and Abeta yeast res inactive.
CN1CCN(c2nc3c(S(=O)(=O)c4ccc(Br)cc4)nnn3c3ccsc23)CC1 was read as FUS suppressor inactive, TDP43 rescue -6% and Abeta yeast res inactive.
`COc1ccc2nccc(/C=C/c3ccc(N(C)C)cc3)c2c1` gave aSyn rescue -26%.
For O=C(CSc1ccccc1Cl)c1ccco1 the results were Mito fusion act 0%, FUS suppressor inactive, TDP43 rescue 16µM*, aSyn rescue 0% and Abeta yeast res inactive.
`COc1cccc2c1C(=N)c1c(O)c3c(c(O)c1C2=O)CC(O)(C(C)=O)CC3OC1CC(N)C(O)C(C)O1` (stereo not drawn) gave TDP43 rescue -63%, aSyn rescue -39% and Abeta yeast res inactive.
